Measured values from PubChem BioAssay (EPA / NIEHS).
Records with an inconclusive call do not appear. Active and inactive are the calls of the source. How the source made its calls, unless noted: active means hit-call score of the fitted dose curve at least 0.9, where 1 is the maximum; inconclusive means response in the unintended direction; inactive means score below 0.9.

How the values were obtained:
[1] = CLD_ACTIN_6hr: CellzDirect (CLD) Gene Expression Assay for Baseline Control (Actin) at 6 hours (AID 2283676);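 further: active means increased actin mRNA relative to DMSO vehicle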
How it was run: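 Baseline actin transcript level measured by qNPA (S1 nuclease protection, chemiluminescence) in human hepatocyte cultures 6 h after chemical exposure; 0.2% DMSO vehicle as reference, cytotoxicity noted from morphology.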

[2] = read-out: Cytochrome P450 2B6 (Homo sapiens) (UniProt P20813); experiment: CLD_CYP2B6_6hr: CellzDirect (CLD) Gene Expression Assay for xenobiotic metabolism (CYP2B6) at 6 hours (AID 2283677);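 further: actives raise CYP2B6 transcript above DMSO baseline so AC50 marks an inducer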
How it was run: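 CYP2B6 transcript levels, read by chemiluminescent qNPA, were fitted for increase versus DMSO baseline; cultured human liver hepatocytes from two donor preparations were harvested 6 h after exposure to test chemicals at multiple concentrations.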

[3] = CCTE_Padilla_ZF_144hpf_TERATOSCORE: (Legacy) CCTE's 144 Hour Post-fertilization zebrafish Assay Teratoscore, Padilla Lab (AID 2283679; active means hit-call score of the fitted dose curve at least 0.9, where 1 is the maximum; inactive means score below 0.9;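 on AC50: zebrafish embryos with chorions exposed by immersion from 6-8 hpf to 5 dpf with daily renewal; teratogenicity score from eye scoring of death hatching and malformations at 144 hpf; higher score means more developmental defects relative to DMSO baseline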)
How it was run: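 Larvae scored by eye at 144 hpf for death, hatching and malformations after a day in clean Hanks'. Before that, daily-renewed exposure at 80 uM (0.4% DMSO, 26C) from roughly 6-8 hpf through 5 dpf, 4 embryos per chemical.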

[4] = read-out: HMG-CoA synthase (HMGCS2), HMGCS2 (gene 3158); experiment: CLD_HMGCS2_6hr: CellzDirect (CLD) Gene Expression Assay for HMG-CoA synthase (HMGCS2) at 6 hours (AID 2283682);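 further: actives raise HMGCS2 transcript above the 0.2% DMSO vehicle baseline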
How it was run: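 HMGCS2 transcript induction read by quantitative nuclease protection with chemiluminescence, 6 h after dosing of primary human hepatocytes. Baseline was 0.2% DMSO vehicle; phase-contrast morphology gave a yes/no cytotoxicity annotation.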

[5] = read-out: ABC Transporter (ABCB1), ABCB1 (gene 5243); experiment: CLD_ABCB1_24hr: CellzDirect (CLD) Gene Expression Assay for ABC Transporter (ABCB1) at 24 hours (AID 2283684);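 on AC50: potency for increase in ABCB1 mRNA relative to DMSO vehicle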
How it was run: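 ABCB1 mRNA induction versus 0.2% DMSO vehicle was read by qNPA chemiluminescence at 24 h. Cultured human hepatocytes from two donor preparations received daily fresh dosing, and phase-contrast cytotoxicity calls were annotated alongside the data.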

[6] = read-out: Cytochrome P450 3A4 (Homo sapiens) (UniProt P08684); experiment: CLD_CYP3A4_24hr: CellzDirect (CLD) Gene Expression Assay for xenobiotic metabolism (CYP3A4) at 24 hours (AID 2283689)
How it was run: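 CYP3A4 mRNA induction read by quantitative nuclease protection (chemiluminescence) 24 hr after dosing. Cultured human hepatocytes (two donor preparations) treated daily, vehicle 0.2% DMSO; phase-contrast morphology annotates cytotoxicity.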

[7] = read-out: Glyceraldehyde-3-phosphate dehydrogenase (Homo sapiens) (UniProt P04406); experiment: CLD_GAPDH_24hr: CellzDirect (CLD) Gene Expression Assay for Baseline Control (Glyceraldehyde 3-phosphate dehydrogenase) at 24 hours (AID 2283692)
How it was run: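 GAPDH baseline-control readout: qNPA chemiluminescent mRNA signal in human primary hepatocytes harvested 24 h after daily dosing, normalised to 0.2% DMSO with positive fitting direction; cytotoxicity annotated by phase-contrast morphology.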

[8] = read-out: sulfotransferase (SULT2A), SULT2A1 (gene 6822); experiment: CLD_SULT2A_24hr: CellzDirect (CLD) Gene Expression Assay for sulfotransferase (SULT2A) at 24 hours (AID 2283694)
How it was run: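 mRNA is measured by qNPA: probe hybridisation, S1 nuclease digestion, chemiluminescence, in lysates from human primary hepatocytes harvested 24 h after daily dosing. Vehicle was 0.2% DMSO. Phase-contrast microscopy flagged cytotoxicity (yes/no).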

[9] = read-out: Cytochrome P450 3A4 (Homo sapiens) (UniProt P08684); experiment: CLD_CYP3A4_48hr: CellzDirect (CLD) Gene Expression Assay for xenobiotic metabolism (CYP3A4) at 48 hours (AID 2283698)
How it was run: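 CYP3A4 induction read by qNPA chemiluminescence after 48 h, with fresh dosing solutions on consecutive days, in cultured human hepatocytes (two donors). Vehicle 0.2% DMSO as baseline; microscopy-based cytotoxicity annotated yes/no alongside data.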

[10] = read-out: xenobiotic metabolism (CYP1A1), CYP1A1 (gene 1543); experiment: CLD_CYP1A1_48hr: CellzDirect (CLD) Gene Expression Assay for xenobiotic metabolism (CYP1A1) at 48 hours (AID 2283705)
How it was run: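 CYP1A1 transcript measured by quantitative nuclease protection (chemiluminescent) 48 h after two daily treatments of human hepatocyte cultures, versus 0.2% DMSO. Morphology-based cytotoxicity flags accompany data; two donor preparations used.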

[11] = read-out: sulfotransferase (SULT2A), SULT2A1 (gene 6822); experiment: CLD_SULT2A_48hr: CellzDirect (CLD) Gene Expression Assay for sulfotransferase (SULT2A) at 48 hours (AID 2283710);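 further: hits raise SULT2A1 transcript above the 0.2% DMSO vehicle baseline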
How it was run: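 SULT2A1 transcript measured by qNPA chemiluminescence in human primary hepatocyte cultures after 48 h, with fresh dosing solutions on two consecutive days; gain-of-signal fitting against 0.2% DMSO vehicle; cytotoxicity annotated from phase-contrast morphology.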

[12] = STM_H9_OrnithineISnorm_perc: Stemina devTOX quickPredict H9 human embryonic stem cell (hESC)-based Assay for Ornithine (ORN) Metabolite Biomarker, Normalized (AID 2283712; active means hit-call score of the fitted dose curve at least 0.9, where 1 is the maximum; inactive means score below 0.9;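 further: ornithine released into spent medium during last day measured by mass spectrometry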)
How it was run: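 Metabolite endpoint from spent media of pluripotent H9 cells treated 72 h with daily re-feeding; ornithine measured by UPLC-HRMS against its 13C spike-in and referenced to the median 0.1% DMSO vehicle response.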

[13] = read-out: Cytochrome P450 2C19 (Homo sapiens) (UniProt P33261); experiment: CLD_CYP2C19_6hr: CellzDirect (CLD) Gene Expression Assay for xenobiotic metabolism (CYP2C19) at 6 hours (AID 2283678)
How it was run: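 CYP2C19 transcript induction was quantified by quantitative nuclease protection assay with chemiluminescent read-out, 6 h after dosing. Cells were primary human hepatocytes from two donor preparations, given fresh dosing solutions daily in 0.2% DMSO vehicle. Activity was relative to DMSO.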

[14] = read-out: Glyceraldehyde-3-phosphate dehydrogenase (Homo sapiens) (UniProt P04406); experiment: CLD_GAPDH_6hr: CellzDirect (CLD) Gene Expression Assay for Baseline Control (Glyceraldehyde 3-phosphate dehydrogenase) at 6 hours (AID 2283681);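 further: active means increased signal relative to DMSO vehicle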
How it was run: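 GAPDH baseline-control readout from qNPA (S1 nuclease digestion, probe hybridization, chemiluminescence) in lysates of cultured human hepatocytes harvested 6 h post-dosing. Chemicals tested at multiple concentrations versus 0.2% DMSO vehicle; microscopy-based cytotoxicity flagged yes/no.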

[15] = read-out: Glyceraldehyde-3-phosphate dehydrogenase (Homo sapiens) (UniProt P04406); experiment: CLD_GAPDH_48hr: CellzDirect (CLD) Gene Expression Assay for Baseline Control (Glyceraldehyde 3-phosphate dehydrogenase) at 48 hours (AID 2283706);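 further: active means higher GAPDH mRNA than DMSO vehicle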
How it was run: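 GAPDH baseline-control readout: qNPA chemiluminescent mRNA quantitation in human liver primary cells 48 h after daily dosing on two consecutive days, vehicle 0.2% DMSO; gain of signal fitted against DMSO, cytotoxicity flagged by phase-contrast morphology.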

[16] = read-out: xenobiotic metabolism (CYP1A2), CYP1A2 (gene 1544); experiment: CLD_CYP1A2_48hr: CellzDirect (CLD) Gene Expression Assay for xenobiotic metabolism (CYP1A2) at 48 hours (AID 2283703)
How it was run: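 Cytotoxicity was flagged yes/no from morphology, while CYP1A2 transcript induction was detected by qNPA chemiluminescence after a 48-hour exposure. Human primary hepatocyte cultures from separate donors received fresh dosing solutions daily over two days, with 0.2% DMSO as vehicle and baseline.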

[17] = read-out: Cytochrome P450 2C9 (Homo sapiens) (UniProt P11712); experiment: CLD_CYP2C9_24hr: CellzDirect (CLD) Gene Expression Assay for xenobiotic metabolism (CYP2C9) at 24 hours (AID 2283688)
How it was run: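 Induction of CYP2C9 mRNA was quantified by quantitative nuclease protection assay (chemiluminescence), gain of signal versus 0.2% DMSO vehicle, 24 h after dosing. Human primary hepatocytes (two donors) received fresh chemical daily at multiple concentrations; morphology-based cytotoxicity flagged yes/no.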

[18] = read-out: xenobiotic metabolism (CYP2C9), CYP2C9 (gene 1559); experiment: CLD_CYP2C9_48hr: CellzDirect (CLD) Gene Expression Assay for xenobiotic metabolism (CYP1A2) at 48 hours (AID 2283701; active means hit-call score of the fitted dose curve at least 0.9, where 1 is the maximum; inactive means score below 0.9)
How it was run: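 mRNA level measured by quantitative nuclease protection (S1 digestion, chemiluminescent detection) in lysates of human primary hepatocytes exposed 48 h with daily re-dosing. Induction fitted positively versus 0.2% DMSO; morphology-based cytotoxicity flagged yes/no.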

Sequence of Glyceraldehyde-3-phosphate dehydrogenase (Homo sapiens) (P04406 whole entry, looked up): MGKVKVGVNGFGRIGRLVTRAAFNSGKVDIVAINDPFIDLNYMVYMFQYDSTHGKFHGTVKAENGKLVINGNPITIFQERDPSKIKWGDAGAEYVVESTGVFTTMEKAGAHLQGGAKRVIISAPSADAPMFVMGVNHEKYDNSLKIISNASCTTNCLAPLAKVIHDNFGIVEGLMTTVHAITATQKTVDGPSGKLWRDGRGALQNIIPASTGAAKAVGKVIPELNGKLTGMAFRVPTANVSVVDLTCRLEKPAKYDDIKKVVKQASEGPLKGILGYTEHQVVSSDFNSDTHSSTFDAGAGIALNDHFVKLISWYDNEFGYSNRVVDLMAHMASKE
Sequence of Cytochrome P450 2C19 (Homo sapiens) (P33261 whole entry, looked up): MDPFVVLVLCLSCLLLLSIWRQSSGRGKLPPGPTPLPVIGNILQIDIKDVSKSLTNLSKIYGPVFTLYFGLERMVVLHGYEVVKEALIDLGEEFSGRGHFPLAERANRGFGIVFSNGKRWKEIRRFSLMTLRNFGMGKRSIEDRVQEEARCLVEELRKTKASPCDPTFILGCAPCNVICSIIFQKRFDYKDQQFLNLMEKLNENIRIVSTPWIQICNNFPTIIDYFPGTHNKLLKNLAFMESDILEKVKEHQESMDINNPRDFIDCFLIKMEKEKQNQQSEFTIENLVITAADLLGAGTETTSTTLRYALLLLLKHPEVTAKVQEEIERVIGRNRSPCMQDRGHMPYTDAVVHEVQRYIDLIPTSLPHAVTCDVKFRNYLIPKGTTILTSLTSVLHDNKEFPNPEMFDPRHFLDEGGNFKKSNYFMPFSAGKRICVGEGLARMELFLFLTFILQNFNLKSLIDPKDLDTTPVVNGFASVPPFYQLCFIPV
Sequence of Cytochrome P450 3A4 (Homo sapiens) (P08684 whole entry, looked up): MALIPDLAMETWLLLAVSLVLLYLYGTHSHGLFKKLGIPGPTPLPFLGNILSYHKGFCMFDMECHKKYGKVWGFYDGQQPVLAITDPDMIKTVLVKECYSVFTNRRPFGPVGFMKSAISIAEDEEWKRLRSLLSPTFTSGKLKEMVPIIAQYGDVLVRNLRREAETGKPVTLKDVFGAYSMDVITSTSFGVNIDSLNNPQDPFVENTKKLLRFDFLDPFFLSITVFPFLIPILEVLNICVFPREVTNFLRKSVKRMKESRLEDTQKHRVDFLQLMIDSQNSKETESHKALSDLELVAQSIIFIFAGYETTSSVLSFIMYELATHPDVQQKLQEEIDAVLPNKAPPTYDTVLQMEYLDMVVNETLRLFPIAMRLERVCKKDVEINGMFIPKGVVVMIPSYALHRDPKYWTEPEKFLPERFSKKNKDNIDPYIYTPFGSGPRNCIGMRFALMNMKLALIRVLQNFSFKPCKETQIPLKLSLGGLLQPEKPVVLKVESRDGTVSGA

With `CSC(=O)c1cccc2nnsc12` the outcome [1] was “inactive”, the outcome [2] was “inactive” and the AC50 [3] was 12.7 µM (active). For the same molecule, the outcome [4] was “inactive”, the outcome [5] was “inactive” and the outcome [6] was “inactive”. For the same molecule, the outcome [7] was “inactive”, the outcome [8] was “inactive” and the outcome [9] was “inactive”. For the same molecule, the outcome [10] was “inactive”, the outcome [11] was “inactive” and the AC50 [12] was 80.2 µM (active).
With `O=C(O)C1(C(=O)Nc2ccc(Cl)cc2Cl)CC1` the outcome [1] was “inactive”, the outcome [13] was “inactive” and the AC50 [3] was 22.7 µM (active). For the same molecule, the outcome [14] was “inactive”, the outcome [4] was “inactive” and the outcome [6] was “inactive”. The outcome [8] was “inactive”, the outcome [9] was “inactive” and the outcome [10] was “inactive”. For the same molecule, the outcome [15] was “inactive” and the outcome [12] was “inactive”.
In the case of `CC(C)(C)[C@@H](O)[C@@H](Cc1ccc(Cl)cc1)n1cncn1`, the outcome [1] is reported as “inactive”, the AC50 [2] is reported as 1.73 µM (active) and the AC50 [3] is reported as 46.7 µM (active). For the same molecule, the outcome [14] was “inactive”, the AC50 [4] was 1.9 µM (active) and the AC50 [5] was 9.46 µM (active). The AC50 [6] was 2.66 µM (active), the outcome [7] was “inactive” and the outcome [8] was “inactive”. For the same molecule, the AC50 [9] was 2.15 µM (active), the AC50 [16] was 3.97 µM (active) and the AC50 [10] was 3.97 µM (active). For the same molecule, the outcome [11] was “inactive” and the outcome [12] was “inactive”.
With `CCCCC(CC)CN1C(=O)C2C3C=CC(C3)C2C1=O` (centres undefined) the outcome [1] was “inactive”, the AC50 [2] was 4.33 µM (active) and the AC50 [3] was 13 µM (active). For the same molecule, the outcome [5] was “inactive”, the AC50 [6] was 20 µM (active) and the outcome [8] was “inactive”. The AC50 [9] was 20 µM (active), the AC50 [10] was 33.7 µM (active) and the AC50 [11] was 20 µM (active).
For `Oc1ccc(C(c2ccc(O)cc2)C(Cl)(Cl)Cl)cc1`, the outcome [1] was “inactive”, the outcome [2] was “inactive” and the AC50 [3] was 17.1 µM (active). For the same molecule, the outcome [4] was “inactive”, the outcome [5] was “inactive” and the outcome [7] was “inactive”. For the same molecule, the outcome [8] was “inactive”, the outcome [9] was “inactive” and the outcome [15] was “inactive”. For the same molecule, the AC50 [12] was 0.00653 µM (active).
In the case of `COC(=O)c1ccccc1C(=O)O`, the outcome [1] is reported as “inactive”, the outcome [2] is reported as “inactive” and the outcome [13] is reported as “inactive”. The outcome [3] was “inactive”, the outcome [14] was “inactive” and the outcome [4] was “inactive”. For the same molecule, the outcome [5] was “inactive”, the outcome [6] was “inactive” and the outcome [7] was “inactive”. For the same molecule, the outcome [8] was “inactive”, the outcome [10] was “inactive” and the outcome [15] was “inactive”. For the same molecule, the outcome [11] was “inactive” and the AC50 [12] was 0.00297 µM (active).
With `COC(=O)c1ccccc1S(=O)(=O)NC(=O)Nc1nc(OC(F)F)cc(OC(F)F)n1` the outcome [1] was “inactive”, the outcome [2] was “inactive” and the outcome [13] was “inactive”. For the same molecule, the AC50 [3] was 3.02 µM (active), the outcome [14] was “inactive” and the outcome [5] was “inactive”. For the same molecule, the outcome [7] was “inactive”, the outcome [8] was “inactive” and the outcome [10] was “inactive”.
With `CCCCOC(=O)[C@@H](C)Oc1ccc(Oc2ccc(C(F)(F)F)cn2)cc1` the outcome [1] was “inactive”, the outcome [2] was “inactive” and the outcome [13] was “inactive”. For the same molecule, the AC50 [3] was 5.45 µM (active), the outcome [4] was “inactive” and the outcome [5] was “inactive”. The outcome [6] was “inactive”, the outcome [7] was “inactive” and the outcome [8] was “inactive”. For the same molecule, the outcome [9] was “inactive”, the outcome [10] was “inactive” and the AC50 [12] was 80.7 µM (active).
For `CCCN(CCC)c1c([N+](=O)[O-])cc(C(F)(F)F)c(N)c1[N+](=O)[O-]`, the outcome [1] was “inactive”, the AC50 [2] was 0.752 µM (active) and the outcome [3] was “inactive”. For the same molecule, the outcome [14] was “inactive”, the outcome [5] was “inactive” and the AC50 [6] was 8.44 µM (active). The outcome [8] was “inactive”, the AC50 [9] was 7.62 µM (active) and the AC50 [10] was 5.19 µM (active). The outcome [11] was “inactive” and the outcome [12] was “inactive”.
In the case of `COc1c(Cl)ccc(Cl)c1C(=O)O`, the outcome [1] is reported as “inactive”, the outcome [13] is reported as “inactive” and the outcome [3] is reported as “inactive”. The outcome [14] was “inactive”, the outcome [4] was “inactive” and the outcome [5] was “inactive”. The outcome [17] was “inactive”, the outcome [6] was “inactive” and the outcome [8] was “inactive”. For the same molecule, the outcome [9] was “inactive”, the AC50 [18] was 0.0267 µM (active) and the outcome [11] was “inactive”.
With `CCOC(=O)NCCOc1ccc(Oc2ccccc2)cc1` the outcome [1] was “inactive”, the AC50 [2] was 3.97 µM (active) and the outcome [13] was “inactive”. The AC50 [3] was 15.4 µM (active), the outcome [5] was “inactive” and the outcome [17] was “inactive”. For the same molecule, the outcome [8] was “inactive”, the outcome [9] was “inactive” and the outcome [10] was “inactive”. For the same molecule, the outcome [11] was “inactive”.
In the case of `CCCCCCC(C)OC(=O)COc1nc(F)c(Cl)c(N)c1Cl` (centres undefined), the outcome [1] is reported as “inactive”, the outcome [2] is reported as “inactive” and the outcome [13] is reported as “inactive”. For the same molecule, the AC50 [3] was 46.9 µM (active), the outcome [14] was “inactive” and the outcome [17] was “inactive”. The outcome [6] was “inactive”, the outcome [7] was “inactive” and the outcome [8] was “inactive”. For the same molecule, the outcome [15] was “inactive”.
